According to ChEMBL document CHEMBL4303097 (2020):
In all, about 1,500 compounds were measured (“Inhibition index”: median about 0.17, highest 2% from about 1.3 on). The sample as a whole holds a higher share of the highest values than the screen did.

system: SARS-CoV-2; test: Inhibition of cell viability relative to arbidol control (inhibition index > 1 indicates higher activity) measured by fluorescence (OD590nm) in Vero E6 cells infected with SARS-CoV-2 (strain BavPat1) at MOI 0.002 after 72hrs; format: functional, Chlorocebus sabaeus, Vero C1008

Question: `CC(C)(C)NC(=O)[C@H]1CC[C@H]2[C@@H]3CC[C@H]4NC(=O)C=C[C@]4(C)[C@H]3CC[C@]12C` [FINASTERIDE] was tested. Which Inhibition index did it give?
Answer: 0.2658

Question: For `CN(C)CCC=C1c2ccccc2C=Cc2ccccc21.Cl` [CYCLOBENZAPRINE HYDROCHLORIDE], which Inhibition index is on record?
Answer: 0.6333

Question: With `CC(C)(O/N=C(\C(=O)N[C@@H]1C(=O)N2C(C(=O)[O-])=C(C[n+]3ccccc3)CS[C@H]12)c1csc(N)n1)C(=O)O.O.O.O.O.O` as the compound, how does the Inhibition index read?
Answer: 0.06868

Question: Which Inhibition index does the source give for `CC1=C(C(=O)O)N2C(=O)[C@@H](NC(=O)[C@H](N)c3ccc(O)cc3)[C@H]2SC1` [CEFADROXIL] here?
Answer: 0.02715

Question: Which Inhibition index does the source give for `CCN(CC)CCOC(=O)C(c1ccccc1)c1ccccc1.Cl` [ADIPHENINE HYDROCHLORIDE] here?
Answer: 0.1368

Question: With `Brc1c(NC2=NCCN2)ccc2nccnc12.O=C(O)C(O)C(O)C(=O)O` as the compound, how does the Inhibition index read?
Answer: 0.355

Question: Which Inhibition index does the source give for `CCOc1ccc2nc(S(N)(=O)=O)sc2c1` [ETHOXZOLAMIDE] here?
Answer: 2.099

Question: For `CCCSS/C(CCO)=C(\C)N(C=O)Cc1cnc(C)nc1N`, which Inhibition index is on record?
Answer: 0.2056

Question: `COc1cccc2c1C(=O)c1c(O)c3c(c(O)c1C2=O)C[C@@](O)(C(=O)CO)C[C@@H]3O[C@H]1C[C@H](N)[C@H](O)[C@H](C)O1.Cl` [DOXORUBICIN HYDROCHLORIDE] was tested. Which Inhibition index did it give?
Answer: -0.06911

Question: For `C[C@]12CC[C@H](O)C[C@@H]1CC[C@@H]1[C@@H]2CC[C@]2(C)C(=O)CC[C@@H]12` [EPIANDROSTERONE], which Inhibition index is on record?
Answer: 1.075

Question: Which Inhibition index does the source give for `Cc1ccc(/C(=C\CN2CCCC2)c2ccccn2)cc1.Cl` here?
Answer: 0.8569

Question: For `CC(C)(C)NC[C@H](O)COc1cccc2c1CCCC2=O.Cl` [LEVOBUNOLOL HYDROCHLORIDE], which Inhibition index is on record?
Answer: 0.5259

Question: `C[C@]12CCC(=O)C(O)=C1CC[C@@H]1[C@@H]2CC[C@]2(C)C(=O)CC[C@@H]12` [FORMESTANE] was tested. Which Inhibition index did it give?
Answer: 1.365

Question: For `Nc1ccc(S(=O)(=O)[N-]c2cnc3ccccc3n2)cc1.[Na+]` [SULFAQUINOXALINE SODIUM], which Inhibition index is on record?
Answer: -0.000446

Question: How did the Inhibition index turn out when `C[C@H]1O[C@@H](O[C@H]2[C@@H](O)C[C@H](O[C@H]3[C@@H](O)C[C@H](O[C@H]4CC[C@@]5(C)[C@H](CC[C@@H]6[C@@H]5C[C@@H](O)[C@]5(C)[C@@H](C7=CC(=O)OC7)CC[C@]65O)C4)O[C@@H]3C)O[C@@H]2C)C[C@H](O)[C@@H]1O` [DIGOXIN] was run?
Answer: 0.2267

Question: `C[C@]12CC[C@@H]3c4ccc(O)cc4CC[C@H]3[C@@H]1CCC2=O` [ESTRONE] was tested. Which Inhibition index did it give?
Answer: 0.9303

Question: With `CC[C@H](C)C(=O)O[C@H]1C[C@@H](C)C=C2C=C[C@H](C)[C@H](CC[C@@H]3C[C@@H](O)CC(=O)O3)[C@H]21` [LOVASTATIN] as the compound, how does the Inhibition index read?
Answer: -0.07572

Question: `Cc1[nH]cnc1CN1CCc2c(c3ccccc3n2C)C1=O.Cl` [ALOSETRON HYDROCHLORIDE] was tested. Which Inhibition index did it give?
Answer: 0.152

Question: With `N=C(N)c1ccc(OCCCCCOc2ccc(C(=N)N)cc2)cc1.O=S(=O)(O)CCO.O=S(=O)(O)CCO` [PENTAMIDINE ISETHIONATE] as the compound, how does the Inhibition index read?
Answer: -0.04121

Question: `N[C@@H]1CONC1=O` [CYCLOSERINE] was tested. Which Inhibition index did it give?
Answer: 1.427

Question: `CO[C@@H]1[C@@H](O[C@@H]2O[C@H](C)[C@@H](O[C@H]3C[C@@](C)(O)[C@@H](OC(=O)CC(C)C)[C@H](C)O3)[C@H](N(C)C)[C@H]2O)[C@@H](CC=O)C[C@@H](C)[C@@H](O)/C=C/C=C/C[C@@H](C)OC(=O)C[C@H]1OC(C)=O` [JOSAMYCIN] was tested. Which Inhibition index did it give?
Answer: 0.1589

Question: How did the Inhibition index turn out when `Cc1cc(C(C)(C)C)c(O)c(C)c1CC1=NCCN1.Cl` [OXYMETAZOLINE HYDROCHLORIDE] was run?
Answer: 0.08485

Question: How did the Inhibition index turn out when `CC[C@H](C)C(=O)O[C@H]1C[C@H](O)C=C2C=C[C@H](C)[C@H](CC[C@@H](O)C[C@@H](O)CC(=O)O)[C@H]21` [PRAVASTATIN] was run?
Answer: 0.3233

Question: Which Inhibition index does the source give for `Nc1nc2[nH]cc(CCc3ccc(C(=O)N[C@@H](CCC(=O)[O-])C(=O)[O-])cc3)c2c(=O)[nH]1.[Na+].[Na+]` [PEMETREXED DISODIUM] here?
Answer: 0.05416

Question: With `C#CCN(C)[C@H](C)Cc1ccccc1.Cl` [SELEGILINE HYDROCHLORIDE] as the compound, how does the Inhibition index read?
Answer: 0.2358

Question: `CC(C)(C(=O)O)c1ccc(C(O)CCCN2CCC(C(O)(c3ccccc3)c3ccccc3)CC2)cc1.Cl` (stereo not drawn) [FEXOFENADINE HYDROCHLORIDE] was tested. Which Inhibition index did it give?
Answer: 0.6767

Question: Which Inhibition index does the source give for `CN(C)C(=N)NC(=N)N.Cl` [METFORMIN HYDROCHLORIDE] here?
Answer: 0.00269

Question: `CC(=O)[C@H]1CC[C@H]2[C@@H]3CCC4=CC(=O)CC[C@]4(C)[C@H]3CC[C@]12C` [PROGESTERONE] was tested. Which Inhibition index did it give?
Answer: 0.4087

Question: Which Inhibition index does the source give for `CC(=O)[C@H]1CC[C@H]2[C@@H]3CC=C4C[C@@H](O)CC[C@]4(C)[C@H]3CC[C@]12C` [PREGNENOLONE] here?
Answer: 1.659

Question: With `NC(=O)c1cc[n+](CC2=C(C(=O)O)N3C(=O)[C@@H](NC(=O)[C@@H](c4ccccc4)S(=O)(=O)O)[C@H]3SC2)cc1.O.[Na+]` as the compound, how does the Inhibition index read?
Answer: 0.1703

Question: `CCCCCN(CCCCC)C(=O)C(CCC(=O)[O-])NC(=O)c1ccc(Cl)c(Cl)c1.[Na+]` (stereo not drawn) [LORGLUMIDE SODIUM] was tested. Which Inhibition index did it give?
Answer: 0.5123

Question: `CN1CCN2c3ccccc3Cc3ccccc3C2C1.Cl` (stereo not drawn) [MIANSERIN HYDROCHLORIDE] was tested. Which Inhibition index did it give?
Answer: 0.175

Question: With `Cl.NCCc1ccc(O)c(O)c1` [DOPAMINE HYDROCHLORIDE] as the compound, how does the Inhibition index read?
Answer: 1.056
